We go through 6 molecules from PubChem BioAssay.

The structures appear in SMILES notation. Where “and” joins values, the source holds several entries; their conditions need not be identical. Identical values can stand only once. Calls of active or inactive are those of the source. Unless noted, the rule behind the calls is not given here.

Test [1] is described as follows: compound effects on lung adenocarcinoma cell viability – A549, calcein-AM fluorescence, 48 h, basal, profiling panel (AID 1162). Note: test concentration not given here. The settings on record: higher = more signal.
Test [2] in a line: compound effects on differentiated 3T3-L1 adipocyte viability – cell-based, 3T3-L1 adipocytes, calcein-AM fluorescence, 48 h, basal, profiling panel (AID 1163). Note: test concentration not given here. The following applies: 3T3-L1 adipocytes viability, higher = more signal.
Test [3] can be described thus: compound effects on hepatocellular carcinoma cell viability – HepG2, calcein-AM fluorescence, 48 h, basal, profiling panel (AID 1164). Note: test concentration not given here. The following applies: higher = more signal.
Test [4] is described as follows: compound effects on multiple myeloma cell viability – MM1S, calcein-AM fluorescence, 48 h, basal, profiling panel (AID 1165).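 Note: viability of MM1S multiple myeloma cells under basal unstimulated conditions; test concentration not given here.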 The settings on record: higher = more signal.
Test [5] is described as follows: calcein-AM signal in unstimulated myeloma cells – cell-based, calcein-AM fluorescence, 48 h, PK04 Diversity Set, profiling panel (AID 1166).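 Note: cells grown under basal conditions without added stimulus; test concentration not given here.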 The following applies: RPMI8226 myeloma viability, higher = more signal.
The nature of test [6]: JC-1 mitochondrial signal, unstimulated HepG2 cells – cell-based, JC-1 fluorescence, 24 h, 100 nL compound, profiling panel (AID 1167). Note: test concentration not given here. The settings on record: HepG2 mitochondrial potential, higher = more signal.
Test [7] is described as follows: JC-1 mitochondrial signal, unstimulated adipocytes – cell-based, JC-1 fluorescence, 3T3-L1 adipocytes, 24 h, 100 nL compound, profiling panel (AID 1168). Note: test concentration not given here. The settings on record: JC-1 mitochondrial fluorescence, higher = more signal, called active from +8 up or from −8 down.
A short description of test [8]: JC-1 mitochondrial signal, unstimulated myeloma cells – cell-based, JC-1 fluorescence, RPMI8226, 24 h, 100 nL compound, profiling panel (AID 1169). Note: test concentration not given here. The following applies: JC-1 mitochondrial potential fluorescence, higher = more signal.
Test [9] in a line: JC-1 mitochondrial signal, unstimulated MM1S myeloma – cell-based, JC-1 fluorescence, 24 h, 100 nL compound, profiling panel (AID 1170). Note: test concentration not given here. The settings on record: MM1S mitochondrial potential, higher = more signal.
Test [10] in a line: resazurin metabolic signal in A549 cells – cell-based, resazurin fluorescence, 24 h, PK04 Diversity Set, profiling panel (AID 1171). Note: test concentration not given here. The settings on record: A549 viability, higher = more signal, called active from +8 up or from −8 down. On the technique in general: Alamar Blue is a resazurin reagent that responds to reducing activity.
A short description of test [11]: resazurin metabolic signal in HepG2 cells – cell-based, resazurin fluorescence, 24 h, PK04 Diversity Set, profiling panel (AID 1172). Note: test concentration not given here. The settings on record: HepG2 viability, higher = more signal.
Test [12] in a line: budding yeast growth changes without added modifier – OD600, strain BY4716, 24 h, basal condition, primary screen (AID 1173). The settings on record: S. cerevisiae BY4716 growth, OD600, 24 h; higher = more signal, called active from +8 up or from −8 down.
A short description of test [13]: viability profiling in MM1S myeloma cells – cell-based, resazurin fluorescence, basal, 24 h, PK04 Diversity Set, profiling panel (AID 1174). Note: test concentration not given here. The following applies: higher = more signal, called active from +8 up or from −8 down.
Test [14] has as its target Dihydroorotate dehydrogenase (quinone), mitochondrial (Plasmodium falciparum (isolate 3D7)) (UniProt Q08210). The test can be described thus: inhibition of P. falciparum DHODH – biochemical, C-terminal His tag, absorbance 600 nm, primary screen (AID 1175).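 Note: recombinant parasite enzyme with a five histidine tag at its C terminus; test concentration not given here.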 The settings on record: PfDHODH enzyme, DCIP absorbance 600 nm; higher = more signal, called active from +8 up or from −8 down.

A short description of test [15]: inhibition of PAO1 biofilm formation – strain PAO1, LB-PBS medium, absorbance 600 nm, primary screen (AID 1176). Note: test concentration not given here. The following applies: P. aeruginosa PAO1 growth/biofilm, A600, 12 h; higher = more signal.
A short description of test [16]: growth modulation of vineyard yeast isolate – strain RM11-1a, OD600, basal, 24 h, primary screen (AID 1177).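 Note: cultures grown under basal conditions with no added stressor; test concentration not given here.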 The following applies: S. cerevisiae RM11-1a growth, OD600, 24 h; higher = more signal, called active from +8 up or from −8 down.
Test [17] in a line: growth of efflux-deficient E. coli DRC39 – strain DRC39, OD650, 24 h, E. coli filamentation inducers, primary screen (AID 1178).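 Note: growth measured as culture turbidity by optical density at 650 nm; test concentration not given here.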 The following applies: E. coli DRC39 acrAB, higher = more signal, called active from +8 up or from −8 down.
A short description of test [18]: growth of efflux-deficient E. coli DRC39 – strain DRC39, OD650, 48 h, E. coli filamentation inducers, primary screen (AID 1179).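 Note: screen aims at cell division blockers that make cells filament.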 The settings on record: E. coli DRC39 delta-acrAB growth, higher = more signal, called active from +8 up or from −8 down.
Test [19] is described as follows: viability profiling in RPMI8226 myeloma cells – cell-based, resazurin fluorescence, basal, 24 h, PK04 Diversity Set, profiling panel (AID 1180).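 Note: RPMI8826 multiple myeloma cell line at 5000 cells per well; test concentration not given here.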 The following applies: higher = more signal.
Test [20] has as its target E3 ubiquitin-protein ligase XIAP (Homo sapiens) (UniProt P98170). The test can be described thus: small molecules binding XIAP protein – biophysical, small-molecule microarray, fluorescence 635 nm, primary screen (AID 1181).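 Note: score merges 667 nm emission and signal to noise over triplicate slides.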 The following applies: higher = more signal.

Dihydroorotate dehydrogenase (quinone), mitochondrial (Plasmodium falciparum (isolate 3D7)), sequence (Q08210 whole entry, looked up): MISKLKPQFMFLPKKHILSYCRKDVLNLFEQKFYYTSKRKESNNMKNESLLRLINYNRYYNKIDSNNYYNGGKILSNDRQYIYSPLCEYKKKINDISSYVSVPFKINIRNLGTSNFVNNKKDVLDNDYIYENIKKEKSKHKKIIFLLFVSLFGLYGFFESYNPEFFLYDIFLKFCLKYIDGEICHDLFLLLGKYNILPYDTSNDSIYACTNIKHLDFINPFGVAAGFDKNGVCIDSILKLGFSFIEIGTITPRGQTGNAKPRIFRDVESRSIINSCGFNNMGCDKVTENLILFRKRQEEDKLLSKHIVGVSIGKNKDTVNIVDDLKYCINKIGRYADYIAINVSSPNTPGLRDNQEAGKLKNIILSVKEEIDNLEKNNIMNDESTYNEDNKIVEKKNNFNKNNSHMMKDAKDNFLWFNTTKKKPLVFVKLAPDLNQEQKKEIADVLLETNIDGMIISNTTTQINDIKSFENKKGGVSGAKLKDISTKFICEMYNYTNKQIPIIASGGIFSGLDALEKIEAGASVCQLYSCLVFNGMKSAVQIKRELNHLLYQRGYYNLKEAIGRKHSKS
E3 ubiquitin-protein ligase XIAP (Homo sapiens), sequence (P98170 whole entry, looked up): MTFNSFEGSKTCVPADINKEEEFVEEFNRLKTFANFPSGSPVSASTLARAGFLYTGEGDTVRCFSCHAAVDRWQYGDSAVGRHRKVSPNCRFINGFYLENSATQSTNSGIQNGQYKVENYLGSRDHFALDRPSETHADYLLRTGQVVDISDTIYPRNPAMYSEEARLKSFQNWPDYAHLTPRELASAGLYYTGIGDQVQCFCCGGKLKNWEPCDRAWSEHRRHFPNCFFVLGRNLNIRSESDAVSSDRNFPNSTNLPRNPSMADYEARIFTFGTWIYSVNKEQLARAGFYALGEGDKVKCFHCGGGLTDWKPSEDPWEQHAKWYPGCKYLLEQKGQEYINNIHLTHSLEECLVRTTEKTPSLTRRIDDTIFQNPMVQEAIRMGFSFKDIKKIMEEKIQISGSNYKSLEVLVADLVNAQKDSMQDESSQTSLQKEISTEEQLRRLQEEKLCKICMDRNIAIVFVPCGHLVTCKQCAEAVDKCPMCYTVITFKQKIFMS

As to `C=C[C@H](OC)[C@@H](O)c1ccc(O)c(F)c1`, the z-score in test [1] was -0.52 and -0.4; in test [2], -0.345 and -0.128; in [3], -0.0991 and 0.594; in test [4], -1.17 and 1.06; in test [5] it was 0.544 and 0.196; in test [6], -0.914 and 0.658. The z-score in [7] is -0.186 (inactive) and -0.636 (inactive); in test [8] it was 0.675 and 0.679; in [9], -0.0752 and -0.474; in [10], -0.535 (inactive) and -0.0165 (inactive); in test [11], -0.463 and 0.413; in [12], -2.28 (inactive) and -3.3 (inactive). Also, the z-score was -0.74 (inactive) and 0.169 (inactive) in test [13]; 0.614 (inactive) and 0.45 (inactive) in [15]; -0.684 (inactive) and -0.0772 (inactive) in [16]; 0.136 (inactive) and 1.2 (inactive) in test [17]; 0.0056 (inactive) and 1 (inactive) in test [18]; -0.792 and 0.496 in [19]. Moreover, the composite z-score was -0.697 (inactive) and -0.991 (inactive) in test [14]; -0.283 and -0.107 in test [20].

On to `C=CCN(C(=O)C1N(c2ccc(CCO)cc2)C(=O)C2C(C(=O)O)C3C=CC21O3)c1ccc(OC)cc1` (stereo not given), for which the z-score was 0.414 and -0.783 in [1]; 0.432 and 0.014 in test [2]; -0.535 and -0.905 in test [3]; 1.02 and 1.1 in [4]; -0.0159 and 0.492 in test [5]; -0.19 and -0.0346 in [6]. Further, the z-score is -0.246 (inactive) and -0.356 (inactive) in test [7]; -0.0146 and 0.609 in test [8]; -0.358 and 0.691 in test [9]; -1.23 (inactive) and 0.468 (inactive) in test [10]; -1.89 and 0.336 in test [11]; -0.311 (inactive) and -0.641 (inactive) in test [12]. In addition, the z-score in [13] is -1.58 (inactive) and 0.522 (inactive); in [15], -0.606 (inactive) and 0.428 (inactive); in test [16] it was 0.671 (inactive) and -0.529 (inactive); in [17], -0.782 (inactive) and 0.15 (inactive); in [18] it was -0.949 (inactive) and -0.249 (inactive); in test [19] it was -0.641 and -0.0655. Further, the composite z-score is 0.51 (inactive) and -0.392 (inactive) in test [14]; 0.0808 and -0.0054 in test [20].

In the case of `C[N+](C)(C)CCCCNC(=O)[C@H]1C[C@H]2C(=O)N[C@@H](CCCC[N+](C)(C)C)C(=O)N2[C@H]1c1cccc(OCCO)c1`, the z-score was -0.663 and -0.261 in test [1]; -0.488 and -0.571 in [2]; -1.13 and -0.231 in test [3]; -0.485 and -1.67 in [4]; 0.267 and 0.461 in test [5]; -1.2 and -0.91 in test [6]. Also, the z-score in test [7] is -0.0125 (inactive) and 0.0612 (inactive); in test [8], -0.117 and 0.49; in test [9], -0.199 and -0.118; in [10], -0.964 (inactive) and -0.711 (inactive); in [11], -0.114 and -3.58; in test [12], 0.315 (inactive) and -0.201 (inactive). Besides, the z-score is -1.18 (inactive) and -1.75 (inactive) in [13]; 0.187 (inactive) and 0.23 (inactive) in test [15]; 0.152 (inactive) and -0.406 (inactive) in test [16]; -0.93 (inactive) and -1 (inactive) in test [17]; -1.32 (inactive) and -1.66 (inactive) in [18]; -1.16 and -0.819 in test [19]. The composite z-score is -27.2 (active) and -30.4 (active) in test [14]; 0.0159 and 0.136 in [20].

With `C[N+](C)(C)CCCCNC(=O)[C@@H]1C[C@@H]2C(=O)N[C@@H](CCCC[N+](C)(C)C)C(=O)N2[C@@H]1c1cccc(OCCO)c1`, the z-score in test [1] is 0.901 and 1.05; in test [2], 0.462 and -0.276; in test [3], -0.517 and 0.473; in [4] it was -0.531 and -0.212; in [5] it was -0.719 and -0.495; in [6], 0.0138 and 1.44. In addition, the z-score is -0.393 (inactive) and 0.547 (inactive) in test [7]; 0.352 and -0.897 in test [8]; -0.218 and 0.26 in test [9]; -0.375 (inactive) and -0.0246 (inactive) in test [10]; -0.249 and -0.0346 in [11]; 0.962 (inactive) and 0.187 (inactive) in test [12]. Moreover, the z-score is 0.405 (inactive) and 0.349 (inactive) in test [13]; -0.239 (inactive) and 0.022 (inactive) in test [15]; 1.57 (inactive) and 0.24 (inactive) in test [16]; 0.113 (inactive) and -0.132 (inactive) in [17]; -0.0555 (inactive) and 0.517 (inactive) in test [18]; 0.399 and 0.607 in test [19]. For the same molecule, the composite z-score in test [14] is -30.9 (active) and -30.3 (active); in [20], 1.01 and -0.22.

`C=CC[C@H](O)c1ccc(OCCO)cc1`: the z-score in test [1] is -0.168 and -0.248; in test [2], -0.219 and -0.258; in test [3], -0.267 and 0.456; in test [4], 0.842 and -1.08; in test [5], -0.252 and -0.209; in test [6] it was -0.301 and -0.603. Also, the z-score in [7] was -0.315 (inactive) and 0.251 (inactive); in test [8], -0.0607 and 0.117; in [9], 0.319 and -0.662; in test [10], -0.233 (inactive) and -0.884 (inactive); in [11], 0.116 and -0.551; in test [12], -1.47 (inactive) and -1.79 (inactive). The z-score is -0.567 (inactive) and -0.911 (inactive) in test [13]; 0.225 (inactive) and -0.0818 (inactive) in test [15]; -0.0329 (inactive) and -0.774 (inactive) in test [16]; 0.375 (inactive) and -0.241 (inactive) in test [17]; 0.333 (inactive) and -0.405 (inactive) in test [18]; -0.535 and 0.0681 in [19]. Besides, the composite z-score in test [14] was -0.364 (inactive) and -0.704 (inactive); in [20], 0.0697 and -0.152.

For the molecule `C=C[C@H](OC)[C@@H](O)c1ccc(OCCO)cc1`, the z-score was -0.057 and 1.18 in test [1]; -0.367 and 0.0113 in [2]; -0.485 and 0.98 in test [3]; -0.457 and 1.61 in test [4]; -0.179 and 0.542 in [5]; -0.899 and 1.11 in [6]. For the same molecule, the z-score is -0.433 (inactive) and -0.178 (inactive) in [7]; -0.0855 and -0.21 in test [8]; 0.412 and 1.06 in [9]; -0.555 (inactive) and -0.0644 (inactive) in test [10]; -0.843 and 0.501 in test [11]; -0.43 (inactive) and -1.55 (inactive) in test [12]. Further, the z-score was -0.887 (inactive) and 0.51 (inactive) in test [13]; 0.0123 (inactive) and 1.37 (inactive) in test [15]; 0.952 (inactive) and -0.0987 (inactive) in test [16]; -0.258 (inactive) and 1.78 (inactive) in [17]; -0.366 (inactive) and 1.8 (inactive) in [18]; -1.28 and 1.05 in [19]. Besides, the composite z-score is -0.0113 (inactive) and -0.134 (inactive) in test [14]; -0.206 and -0.352 in test [20].
